Assay results: the supplement of paper PMC11732987, “Enantioselective OTUD7B fragment discovery through chemoproteomics screening and high-throughput optimisation” (Communications Chemistry, 2025)

Legend:
Experiment in all cases: log2 ratio of Biotin-Ahx-Ub-VS probe labelling (fragment/DMSO); higher = less target engagement (more negative = stronger competition), active = hit call of the paper (q ≤ 0.05, log2 ratio ≤ -1)
Settings in all cases: compound concentration: 200 uM; treatment time: 3 h
OTUD6B = biological target: T1, OTUD6B (UniProt Q8N6M0)
T1 sequence (whole entry): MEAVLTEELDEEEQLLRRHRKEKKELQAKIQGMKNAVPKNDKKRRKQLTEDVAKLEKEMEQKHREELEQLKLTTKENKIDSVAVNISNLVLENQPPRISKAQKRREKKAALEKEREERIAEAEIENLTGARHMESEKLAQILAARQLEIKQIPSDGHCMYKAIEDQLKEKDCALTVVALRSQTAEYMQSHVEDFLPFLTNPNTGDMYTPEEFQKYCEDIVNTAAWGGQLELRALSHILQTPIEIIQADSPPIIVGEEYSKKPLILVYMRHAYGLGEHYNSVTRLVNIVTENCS
How it was run: (§1)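 Labelling with Biotin-Ahx-Ub-VS (0.5 µM final, 1 h) followed a 3 h triplicate treatment of HEK293T lysate (495 µg per sample, Tris/CHAPS/IGEPAL buffer with protease inhibitors) with fragment at 200 µM or vehicle. Labelled DUBs were NeutrAvidin-enriched, digested with LysC and trypsin, and run by diaPASEF LC-MS/MS. The values, average log2 fragment/vehicle ratios by unpaired t-test, come from global-median-normalised Spectronaut label-free quantities. Proteins with ≥2 unique peptides were used.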

OTUD7B = biological target: T2, OTUD7B (UniProt Q6GQQ9)
T2 sequence (whole entry): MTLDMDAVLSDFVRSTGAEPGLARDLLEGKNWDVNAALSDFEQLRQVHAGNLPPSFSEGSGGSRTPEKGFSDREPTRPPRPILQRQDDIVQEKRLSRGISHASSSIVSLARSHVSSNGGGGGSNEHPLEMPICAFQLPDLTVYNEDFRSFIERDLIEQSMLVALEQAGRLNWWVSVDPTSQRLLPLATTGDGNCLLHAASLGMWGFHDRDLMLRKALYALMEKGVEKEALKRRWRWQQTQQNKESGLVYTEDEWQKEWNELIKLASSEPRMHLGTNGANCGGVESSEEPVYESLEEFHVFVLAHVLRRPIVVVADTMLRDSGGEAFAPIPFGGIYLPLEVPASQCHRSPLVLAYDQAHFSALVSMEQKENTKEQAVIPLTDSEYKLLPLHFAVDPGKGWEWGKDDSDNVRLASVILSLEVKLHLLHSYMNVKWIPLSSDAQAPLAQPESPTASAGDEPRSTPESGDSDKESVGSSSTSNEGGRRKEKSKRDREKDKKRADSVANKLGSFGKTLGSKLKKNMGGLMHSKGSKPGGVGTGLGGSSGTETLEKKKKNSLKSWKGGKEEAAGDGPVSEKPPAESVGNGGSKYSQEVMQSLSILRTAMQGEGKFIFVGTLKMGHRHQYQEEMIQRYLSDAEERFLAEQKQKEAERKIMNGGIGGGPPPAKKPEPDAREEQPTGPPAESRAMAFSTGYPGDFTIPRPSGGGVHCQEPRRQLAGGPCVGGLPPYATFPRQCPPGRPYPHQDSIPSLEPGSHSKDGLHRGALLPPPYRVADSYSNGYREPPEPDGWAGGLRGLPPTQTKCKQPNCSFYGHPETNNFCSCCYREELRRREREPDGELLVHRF
How it was run: as §1

PRPF8 = PRPF8 (UniProt Q6P2Q9)
How it was run: as §1

PSMD7 = biological target: T3, PSMD7 (UniProt P51665)
T3 sequence (whole entry): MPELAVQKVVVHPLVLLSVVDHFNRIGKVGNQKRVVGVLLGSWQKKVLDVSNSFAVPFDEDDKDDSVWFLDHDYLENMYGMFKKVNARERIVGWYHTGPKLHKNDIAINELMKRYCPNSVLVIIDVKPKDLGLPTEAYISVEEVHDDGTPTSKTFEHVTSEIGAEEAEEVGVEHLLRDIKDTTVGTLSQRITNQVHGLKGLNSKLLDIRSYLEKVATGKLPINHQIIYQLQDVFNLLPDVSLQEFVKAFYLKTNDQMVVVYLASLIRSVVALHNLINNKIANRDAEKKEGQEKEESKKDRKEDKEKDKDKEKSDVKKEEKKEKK
How it was run: as §1

UCHL1 = UCHL1 (UniProt P09936)
How it was run: as §1

UCHL3 = biological target: T4, UCHL3 (UniProt P15374)
T4 sequence (whole entry): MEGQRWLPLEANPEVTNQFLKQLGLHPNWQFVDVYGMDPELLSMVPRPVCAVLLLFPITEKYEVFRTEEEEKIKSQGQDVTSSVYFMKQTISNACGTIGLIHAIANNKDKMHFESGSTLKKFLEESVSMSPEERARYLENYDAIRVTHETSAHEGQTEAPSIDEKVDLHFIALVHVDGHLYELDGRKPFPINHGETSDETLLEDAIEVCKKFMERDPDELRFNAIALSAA
How it was run: as §1

UCHL5 = biological target: T5, UCHL5 (UniProt Q9Y5K5)
T5 sequence (whole entry): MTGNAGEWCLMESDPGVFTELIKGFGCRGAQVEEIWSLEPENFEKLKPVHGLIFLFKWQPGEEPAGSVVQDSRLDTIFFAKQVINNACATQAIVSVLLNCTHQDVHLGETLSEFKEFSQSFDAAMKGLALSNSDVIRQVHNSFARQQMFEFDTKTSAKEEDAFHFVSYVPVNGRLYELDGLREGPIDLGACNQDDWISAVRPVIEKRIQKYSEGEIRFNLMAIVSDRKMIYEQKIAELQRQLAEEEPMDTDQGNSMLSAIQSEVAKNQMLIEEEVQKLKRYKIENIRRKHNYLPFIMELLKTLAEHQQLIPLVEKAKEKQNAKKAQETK
How it was run: as §1

USP10 = USP10 (UniProt Q14694)
How it was run: as §1

USP15 = biological target: T6, USP15 (UniProt Q9Y4E8)
T6 sequence (whole entry): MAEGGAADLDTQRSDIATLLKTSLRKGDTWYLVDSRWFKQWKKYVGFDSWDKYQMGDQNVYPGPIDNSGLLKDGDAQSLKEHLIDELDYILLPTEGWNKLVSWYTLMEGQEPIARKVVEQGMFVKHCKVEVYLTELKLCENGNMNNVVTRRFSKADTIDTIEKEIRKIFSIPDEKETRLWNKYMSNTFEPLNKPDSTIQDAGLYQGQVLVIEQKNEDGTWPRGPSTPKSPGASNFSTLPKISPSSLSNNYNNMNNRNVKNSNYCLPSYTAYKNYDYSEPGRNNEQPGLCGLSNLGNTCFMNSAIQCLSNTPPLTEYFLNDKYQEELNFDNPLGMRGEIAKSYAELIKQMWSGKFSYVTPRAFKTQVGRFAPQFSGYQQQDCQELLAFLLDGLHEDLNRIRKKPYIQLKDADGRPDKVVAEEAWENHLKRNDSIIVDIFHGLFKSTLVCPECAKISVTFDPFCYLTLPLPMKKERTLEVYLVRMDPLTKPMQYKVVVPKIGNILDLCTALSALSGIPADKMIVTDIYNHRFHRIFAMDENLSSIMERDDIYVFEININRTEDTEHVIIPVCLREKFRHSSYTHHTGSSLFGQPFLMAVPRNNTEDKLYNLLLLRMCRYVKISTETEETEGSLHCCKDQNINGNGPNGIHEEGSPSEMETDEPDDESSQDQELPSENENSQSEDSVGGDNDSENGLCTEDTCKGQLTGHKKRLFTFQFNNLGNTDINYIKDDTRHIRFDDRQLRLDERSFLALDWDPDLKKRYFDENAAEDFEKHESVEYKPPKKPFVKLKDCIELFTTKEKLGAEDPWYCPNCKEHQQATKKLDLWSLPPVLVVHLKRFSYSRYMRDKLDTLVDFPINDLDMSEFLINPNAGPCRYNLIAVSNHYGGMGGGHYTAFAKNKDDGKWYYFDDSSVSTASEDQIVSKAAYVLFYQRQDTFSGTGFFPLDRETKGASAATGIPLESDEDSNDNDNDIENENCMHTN
How it was run: as §1

USP16 = USP16 (UniProt Q9Y5T5)
How it was run: as §1

Measured: log2 ratio of Biotin-Ahx-Ub-VS probe labelling

Chain of USP16 (Q9Y5T5 whole entry, looked up): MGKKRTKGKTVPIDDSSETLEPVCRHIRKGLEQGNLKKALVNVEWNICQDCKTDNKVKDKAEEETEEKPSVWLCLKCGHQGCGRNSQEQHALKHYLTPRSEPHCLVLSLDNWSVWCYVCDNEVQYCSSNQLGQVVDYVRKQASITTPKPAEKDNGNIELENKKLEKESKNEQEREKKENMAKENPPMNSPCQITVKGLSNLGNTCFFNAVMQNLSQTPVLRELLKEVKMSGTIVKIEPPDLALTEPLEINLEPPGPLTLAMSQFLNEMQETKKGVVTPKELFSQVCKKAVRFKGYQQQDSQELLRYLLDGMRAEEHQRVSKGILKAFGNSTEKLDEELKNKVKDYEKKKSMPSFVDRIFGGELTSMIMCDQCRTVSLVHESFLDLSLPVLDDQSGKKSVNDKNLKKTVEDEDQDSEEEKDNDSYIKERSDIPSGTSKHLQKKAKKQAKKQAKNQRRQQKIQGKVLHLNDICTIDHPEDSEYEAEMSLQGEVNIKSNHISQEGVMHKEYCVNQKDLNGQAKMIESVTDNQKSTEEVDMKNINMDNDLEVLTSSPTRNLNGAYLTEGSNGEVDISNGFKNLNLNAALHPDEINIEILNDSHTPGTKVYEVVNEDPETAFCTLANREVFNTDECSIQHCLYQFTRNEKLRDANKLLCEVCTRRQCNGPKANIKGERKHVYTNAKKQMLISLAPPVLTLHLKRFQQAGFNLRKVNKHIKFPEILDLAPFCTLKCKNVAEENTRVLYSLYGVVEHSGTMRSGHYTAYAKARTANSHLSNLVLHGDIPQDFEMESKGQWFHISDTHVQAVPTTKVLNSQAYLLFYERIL
Chain of USP10 (Q14694 whole entry): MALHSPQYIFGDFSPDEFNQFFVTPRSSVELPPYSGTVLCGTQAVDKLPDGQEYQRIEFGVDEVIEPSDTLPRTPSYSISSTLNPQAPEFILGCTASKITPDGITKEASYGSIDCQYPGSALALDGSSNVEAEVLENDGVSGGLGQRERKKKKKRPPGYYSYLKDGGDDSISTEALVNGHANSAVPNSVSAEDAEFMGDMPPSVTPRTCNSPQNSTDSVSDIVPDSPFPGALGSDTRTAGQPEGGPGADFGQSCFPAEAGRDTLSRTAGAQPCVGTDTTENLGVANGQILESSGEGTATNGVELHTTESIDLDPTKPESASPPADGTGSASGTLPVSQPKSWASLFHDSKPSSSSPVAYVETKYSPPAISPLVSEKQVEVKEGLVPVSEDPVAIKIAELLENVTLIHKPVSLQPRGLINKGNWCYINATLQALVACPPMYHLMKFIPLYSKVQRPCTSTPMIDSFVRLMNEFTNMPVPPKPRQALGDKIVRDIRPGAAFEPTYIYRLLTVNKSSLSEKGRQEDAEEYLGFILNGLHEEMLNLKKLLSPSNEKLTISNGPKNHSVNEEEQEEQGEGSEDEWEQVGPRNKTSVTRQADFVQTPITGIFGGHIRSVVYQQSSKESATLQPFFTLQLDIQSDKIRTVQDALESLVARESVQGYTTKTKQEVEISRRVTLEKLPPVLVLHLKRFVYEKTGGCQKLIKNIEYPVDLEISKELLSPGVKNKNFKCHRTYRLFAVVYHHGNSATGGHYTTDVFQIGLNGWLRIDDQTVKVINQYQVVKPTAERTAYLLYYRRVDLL
Chain of UCHL1 (P09936 whole entry, looked up): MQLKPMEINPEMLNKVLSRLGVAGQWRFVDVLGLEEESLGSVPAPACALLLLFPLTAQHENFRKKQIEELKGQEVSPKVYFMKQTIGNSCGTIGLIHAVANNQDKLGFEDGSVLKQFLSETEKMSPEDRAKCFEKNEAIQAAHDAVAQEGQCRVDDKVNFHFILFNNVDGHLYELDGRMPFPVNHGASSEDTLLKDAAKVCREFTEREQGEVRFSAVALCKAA

Cn1cc(CN(Cc2ccc(Cl)cc2)C(=O)CCl)cn1
active: USP16 -1.17
inactive: OTUD6B -0.0472 | OTUD7B -0.238 | PRPF8 0.208 | PSMD7 0.0391 | UCHL1 -0.602 | UCHL3 0.113 | UCHL5 -0.221 | USP10 -0.0261 | USP15 -0.272
